Assay results: the supplement of paper PMC11732987, “Enantioselective OTUD7B fragment discovery through chemoproteomics screening and high-throughput optimisation” (Communications Chemistry, 2025)

Legend:
Experiment in all cases: log2 ratio of Biotin-Ahx-Ub-VS probe labelling (fragment/DMSO); higher = less target engagement (more negative = stronger competition), active = hit call of the paper (q ≤ 0.05, log2 ratio ≤ -1)
Conditions in all cases: compound concentration: 200 uM; treatment time: 3 h
[1] = biological target: USP34 (UniProt Q70CQ2)
In short: (§1)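 Triplicate samples of HEK293T lysate, 495 µg each, received fragment at 200 µM or vehicle for 3 h, followed by Biotin-Ahx-Ub-VS (0.5 µM final) for 1 h. After NeutrAvidin enrichment of labelled DUBs and LysC/trypsin digestion, peptides were run by diaPASEF LC-MS/MS. The values are average log2 fragment/vehicle ratios from global-median-normalised Spectronaut label-free quantities, tested by unpaired t-test on proteins having ≥2 unique peptides.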

[2] = biological target: T1, USP36 (UniProt Q9P275)
T1 sequence (whole entry): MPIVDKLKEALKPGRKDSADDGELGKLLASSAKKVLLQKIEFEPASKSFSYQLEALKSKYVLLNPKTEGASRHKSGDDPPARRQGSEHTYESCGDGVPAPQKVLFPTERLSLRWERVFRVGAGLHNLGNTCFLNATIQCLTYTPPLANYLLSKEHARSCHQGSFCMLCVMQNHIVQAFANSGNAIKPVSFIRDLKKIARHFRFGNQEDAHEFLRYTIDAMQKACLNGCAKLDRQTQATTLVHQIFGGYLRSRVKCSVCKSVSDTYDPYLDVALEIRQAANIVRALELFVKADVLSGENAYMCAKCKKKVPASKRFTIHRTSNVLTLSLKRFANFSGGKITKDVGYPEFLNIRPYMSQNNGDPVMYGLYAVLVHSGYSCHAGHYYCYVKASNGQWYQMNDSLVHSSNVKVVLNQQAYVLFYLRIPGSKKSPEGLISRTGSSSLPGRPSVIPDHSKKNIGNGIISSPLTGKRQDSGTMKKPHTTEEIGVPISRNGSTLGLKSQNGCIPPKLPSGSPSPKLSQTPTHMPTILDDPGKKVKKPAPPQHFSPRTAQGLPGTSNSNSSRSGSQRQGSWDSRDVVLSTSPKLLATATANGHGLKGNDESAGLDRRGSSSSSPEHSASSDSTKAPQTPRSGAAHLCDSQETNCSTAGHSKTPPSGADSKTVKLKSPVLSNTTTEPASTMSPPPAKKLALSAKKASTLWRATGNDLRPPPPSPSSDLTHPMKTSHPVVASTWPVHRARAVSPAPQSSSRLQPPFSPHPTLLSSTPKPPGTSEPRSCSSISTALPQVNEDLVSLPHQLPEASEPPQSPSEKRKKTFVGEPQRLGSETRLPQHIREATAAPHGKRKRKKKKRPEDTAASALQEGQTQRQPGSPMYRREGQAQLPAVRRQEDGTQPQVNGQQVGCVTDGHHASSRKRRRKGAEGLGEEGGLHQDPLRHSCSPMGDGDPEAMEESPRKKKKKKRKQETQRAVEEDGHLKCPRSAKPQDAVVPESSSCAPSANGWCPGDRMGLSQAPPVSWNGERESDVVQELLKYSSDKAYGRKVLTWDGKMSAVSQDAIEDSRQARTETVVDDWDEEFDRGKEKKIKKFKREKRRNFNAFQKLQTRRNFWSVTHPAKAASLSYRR
In short: as §1

[3] = biological target: T2, USP38 (UniProt Q8NB14)
T2 sequence (whole entry): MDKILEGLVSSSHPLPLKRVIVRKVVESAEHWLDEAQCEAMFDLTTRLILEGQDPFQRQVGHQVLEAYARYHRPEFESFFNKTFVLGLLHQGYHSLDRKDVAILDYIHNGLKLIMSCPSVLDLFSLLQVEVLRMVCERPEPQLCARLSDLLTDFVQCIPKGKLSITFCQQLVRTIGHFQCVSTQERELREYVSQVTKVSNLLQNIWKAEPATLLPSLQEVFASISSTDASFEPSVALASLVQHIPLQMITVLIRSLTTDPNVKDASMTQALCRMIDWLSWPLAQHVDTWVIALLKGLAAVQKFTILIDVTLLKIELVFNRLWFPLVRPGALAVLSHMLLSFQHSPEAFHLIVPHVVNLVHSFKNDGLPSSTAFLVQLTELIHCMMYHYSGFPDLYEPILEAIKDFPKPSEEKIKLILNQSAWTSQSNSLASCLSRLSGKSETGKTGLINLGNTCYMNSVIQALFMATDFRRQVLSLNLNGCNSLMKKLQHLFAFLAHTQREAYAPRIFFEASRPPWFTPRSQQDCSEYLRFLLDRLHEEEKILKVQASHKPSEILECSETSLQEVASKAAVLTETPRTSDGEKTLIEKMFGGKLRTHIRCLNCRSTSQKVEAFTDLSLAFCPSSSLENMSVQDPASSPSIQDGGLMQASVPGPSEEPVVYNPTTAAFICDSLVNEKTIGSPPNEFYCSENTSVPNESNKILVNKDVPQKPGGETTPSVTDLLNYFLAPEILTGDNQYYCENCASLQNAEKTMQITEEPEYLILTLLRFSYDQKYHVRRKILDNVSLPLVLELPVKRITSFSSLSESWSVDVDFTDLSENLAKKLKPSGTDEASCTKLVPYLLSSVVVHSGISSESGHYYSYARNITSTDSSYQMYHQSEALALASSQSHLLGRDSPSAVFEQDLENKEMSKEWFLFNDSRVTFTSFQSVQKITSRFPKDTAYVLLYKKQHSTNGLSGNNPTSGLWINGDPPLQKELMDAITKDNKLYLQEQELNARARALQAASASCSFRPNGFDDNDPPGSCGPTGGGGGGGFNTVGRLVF
In short: as §1

[4] = biological target: T3, USP39 (UniProt Q53GS9)
T3 sequence (whole entry): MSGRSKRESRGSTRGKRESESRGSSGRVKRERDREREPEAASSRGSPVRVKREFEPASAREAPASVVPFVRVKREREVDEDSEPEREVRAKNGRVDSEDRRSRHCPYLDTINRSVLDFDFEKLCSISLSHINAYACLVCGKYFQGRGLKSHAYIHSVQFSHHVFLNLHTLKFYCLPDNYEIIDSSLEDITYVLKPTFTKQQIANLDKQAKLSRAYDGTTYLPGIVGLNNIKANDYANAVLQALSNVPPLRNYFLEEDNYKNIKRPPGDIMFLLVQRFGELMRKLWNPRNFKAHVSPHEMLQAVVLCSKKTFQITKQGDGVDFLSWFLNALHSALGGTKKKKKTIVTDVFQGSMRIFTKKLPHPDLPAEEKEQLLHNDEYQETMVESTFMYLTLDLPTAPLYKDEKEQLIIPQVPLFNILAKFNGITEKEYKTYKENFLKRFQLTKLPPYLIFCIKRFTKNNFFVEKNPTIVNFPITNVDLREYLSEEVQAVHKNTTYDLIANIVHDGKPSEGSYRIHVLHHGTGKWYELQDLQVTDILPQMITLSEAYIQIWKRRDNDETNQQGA
In short: as §1

[5] = biological target: T4, USP4 (UniProt Q13107)
T4 sequence (whole entry): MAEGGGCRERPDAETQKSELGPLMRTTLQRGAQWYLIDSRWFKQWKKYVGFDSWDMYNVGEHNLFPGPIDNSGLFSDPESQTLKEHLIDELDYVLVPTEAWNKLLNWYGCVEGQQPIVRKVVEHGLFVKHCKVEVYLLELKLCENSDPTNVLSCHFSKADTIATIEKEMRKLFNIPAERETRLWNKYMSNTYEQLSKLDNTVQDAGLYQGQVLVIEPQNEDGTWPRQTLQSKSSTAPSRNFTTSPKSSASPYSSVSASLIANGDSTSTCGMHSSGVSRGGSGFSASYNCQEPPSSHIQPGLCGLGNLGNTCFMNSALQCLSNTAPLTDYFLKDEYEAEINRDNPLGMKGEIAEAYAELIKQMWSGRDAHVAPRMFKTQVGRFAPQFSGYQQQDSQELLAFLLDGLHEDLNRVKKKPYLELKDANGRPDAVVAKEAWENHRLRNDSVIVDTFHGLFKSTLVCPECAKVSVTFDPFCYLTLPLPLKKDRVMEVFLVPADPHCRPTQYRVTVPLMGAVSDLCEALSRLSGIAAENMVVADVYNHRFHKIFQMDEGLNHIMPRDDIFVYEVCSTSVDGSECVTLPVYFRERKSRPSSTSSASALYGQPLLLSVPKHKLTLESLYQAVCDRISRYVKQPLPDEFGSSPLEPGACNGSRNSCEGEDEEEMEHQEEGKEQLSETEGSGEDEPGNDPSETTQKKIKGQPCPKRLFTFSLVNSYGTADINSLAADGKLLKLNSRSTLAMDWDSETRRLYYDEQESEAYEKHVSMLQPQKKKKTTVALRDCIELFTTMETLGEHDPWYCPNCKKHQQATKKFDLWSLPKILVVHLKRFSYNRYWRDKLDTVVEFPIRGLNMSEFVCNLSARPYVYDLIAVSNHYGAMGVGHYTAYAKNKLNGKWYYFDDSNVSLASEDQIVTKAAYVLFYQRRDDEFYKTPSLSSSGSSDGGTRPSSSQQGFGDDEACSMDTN
In short: as §1

Measured: log2 ratio of Biotin-Ahx-Ub-VS probe labelling

Sequence of USP34 (Q70CQ2 whole entry, the tested form may be a part): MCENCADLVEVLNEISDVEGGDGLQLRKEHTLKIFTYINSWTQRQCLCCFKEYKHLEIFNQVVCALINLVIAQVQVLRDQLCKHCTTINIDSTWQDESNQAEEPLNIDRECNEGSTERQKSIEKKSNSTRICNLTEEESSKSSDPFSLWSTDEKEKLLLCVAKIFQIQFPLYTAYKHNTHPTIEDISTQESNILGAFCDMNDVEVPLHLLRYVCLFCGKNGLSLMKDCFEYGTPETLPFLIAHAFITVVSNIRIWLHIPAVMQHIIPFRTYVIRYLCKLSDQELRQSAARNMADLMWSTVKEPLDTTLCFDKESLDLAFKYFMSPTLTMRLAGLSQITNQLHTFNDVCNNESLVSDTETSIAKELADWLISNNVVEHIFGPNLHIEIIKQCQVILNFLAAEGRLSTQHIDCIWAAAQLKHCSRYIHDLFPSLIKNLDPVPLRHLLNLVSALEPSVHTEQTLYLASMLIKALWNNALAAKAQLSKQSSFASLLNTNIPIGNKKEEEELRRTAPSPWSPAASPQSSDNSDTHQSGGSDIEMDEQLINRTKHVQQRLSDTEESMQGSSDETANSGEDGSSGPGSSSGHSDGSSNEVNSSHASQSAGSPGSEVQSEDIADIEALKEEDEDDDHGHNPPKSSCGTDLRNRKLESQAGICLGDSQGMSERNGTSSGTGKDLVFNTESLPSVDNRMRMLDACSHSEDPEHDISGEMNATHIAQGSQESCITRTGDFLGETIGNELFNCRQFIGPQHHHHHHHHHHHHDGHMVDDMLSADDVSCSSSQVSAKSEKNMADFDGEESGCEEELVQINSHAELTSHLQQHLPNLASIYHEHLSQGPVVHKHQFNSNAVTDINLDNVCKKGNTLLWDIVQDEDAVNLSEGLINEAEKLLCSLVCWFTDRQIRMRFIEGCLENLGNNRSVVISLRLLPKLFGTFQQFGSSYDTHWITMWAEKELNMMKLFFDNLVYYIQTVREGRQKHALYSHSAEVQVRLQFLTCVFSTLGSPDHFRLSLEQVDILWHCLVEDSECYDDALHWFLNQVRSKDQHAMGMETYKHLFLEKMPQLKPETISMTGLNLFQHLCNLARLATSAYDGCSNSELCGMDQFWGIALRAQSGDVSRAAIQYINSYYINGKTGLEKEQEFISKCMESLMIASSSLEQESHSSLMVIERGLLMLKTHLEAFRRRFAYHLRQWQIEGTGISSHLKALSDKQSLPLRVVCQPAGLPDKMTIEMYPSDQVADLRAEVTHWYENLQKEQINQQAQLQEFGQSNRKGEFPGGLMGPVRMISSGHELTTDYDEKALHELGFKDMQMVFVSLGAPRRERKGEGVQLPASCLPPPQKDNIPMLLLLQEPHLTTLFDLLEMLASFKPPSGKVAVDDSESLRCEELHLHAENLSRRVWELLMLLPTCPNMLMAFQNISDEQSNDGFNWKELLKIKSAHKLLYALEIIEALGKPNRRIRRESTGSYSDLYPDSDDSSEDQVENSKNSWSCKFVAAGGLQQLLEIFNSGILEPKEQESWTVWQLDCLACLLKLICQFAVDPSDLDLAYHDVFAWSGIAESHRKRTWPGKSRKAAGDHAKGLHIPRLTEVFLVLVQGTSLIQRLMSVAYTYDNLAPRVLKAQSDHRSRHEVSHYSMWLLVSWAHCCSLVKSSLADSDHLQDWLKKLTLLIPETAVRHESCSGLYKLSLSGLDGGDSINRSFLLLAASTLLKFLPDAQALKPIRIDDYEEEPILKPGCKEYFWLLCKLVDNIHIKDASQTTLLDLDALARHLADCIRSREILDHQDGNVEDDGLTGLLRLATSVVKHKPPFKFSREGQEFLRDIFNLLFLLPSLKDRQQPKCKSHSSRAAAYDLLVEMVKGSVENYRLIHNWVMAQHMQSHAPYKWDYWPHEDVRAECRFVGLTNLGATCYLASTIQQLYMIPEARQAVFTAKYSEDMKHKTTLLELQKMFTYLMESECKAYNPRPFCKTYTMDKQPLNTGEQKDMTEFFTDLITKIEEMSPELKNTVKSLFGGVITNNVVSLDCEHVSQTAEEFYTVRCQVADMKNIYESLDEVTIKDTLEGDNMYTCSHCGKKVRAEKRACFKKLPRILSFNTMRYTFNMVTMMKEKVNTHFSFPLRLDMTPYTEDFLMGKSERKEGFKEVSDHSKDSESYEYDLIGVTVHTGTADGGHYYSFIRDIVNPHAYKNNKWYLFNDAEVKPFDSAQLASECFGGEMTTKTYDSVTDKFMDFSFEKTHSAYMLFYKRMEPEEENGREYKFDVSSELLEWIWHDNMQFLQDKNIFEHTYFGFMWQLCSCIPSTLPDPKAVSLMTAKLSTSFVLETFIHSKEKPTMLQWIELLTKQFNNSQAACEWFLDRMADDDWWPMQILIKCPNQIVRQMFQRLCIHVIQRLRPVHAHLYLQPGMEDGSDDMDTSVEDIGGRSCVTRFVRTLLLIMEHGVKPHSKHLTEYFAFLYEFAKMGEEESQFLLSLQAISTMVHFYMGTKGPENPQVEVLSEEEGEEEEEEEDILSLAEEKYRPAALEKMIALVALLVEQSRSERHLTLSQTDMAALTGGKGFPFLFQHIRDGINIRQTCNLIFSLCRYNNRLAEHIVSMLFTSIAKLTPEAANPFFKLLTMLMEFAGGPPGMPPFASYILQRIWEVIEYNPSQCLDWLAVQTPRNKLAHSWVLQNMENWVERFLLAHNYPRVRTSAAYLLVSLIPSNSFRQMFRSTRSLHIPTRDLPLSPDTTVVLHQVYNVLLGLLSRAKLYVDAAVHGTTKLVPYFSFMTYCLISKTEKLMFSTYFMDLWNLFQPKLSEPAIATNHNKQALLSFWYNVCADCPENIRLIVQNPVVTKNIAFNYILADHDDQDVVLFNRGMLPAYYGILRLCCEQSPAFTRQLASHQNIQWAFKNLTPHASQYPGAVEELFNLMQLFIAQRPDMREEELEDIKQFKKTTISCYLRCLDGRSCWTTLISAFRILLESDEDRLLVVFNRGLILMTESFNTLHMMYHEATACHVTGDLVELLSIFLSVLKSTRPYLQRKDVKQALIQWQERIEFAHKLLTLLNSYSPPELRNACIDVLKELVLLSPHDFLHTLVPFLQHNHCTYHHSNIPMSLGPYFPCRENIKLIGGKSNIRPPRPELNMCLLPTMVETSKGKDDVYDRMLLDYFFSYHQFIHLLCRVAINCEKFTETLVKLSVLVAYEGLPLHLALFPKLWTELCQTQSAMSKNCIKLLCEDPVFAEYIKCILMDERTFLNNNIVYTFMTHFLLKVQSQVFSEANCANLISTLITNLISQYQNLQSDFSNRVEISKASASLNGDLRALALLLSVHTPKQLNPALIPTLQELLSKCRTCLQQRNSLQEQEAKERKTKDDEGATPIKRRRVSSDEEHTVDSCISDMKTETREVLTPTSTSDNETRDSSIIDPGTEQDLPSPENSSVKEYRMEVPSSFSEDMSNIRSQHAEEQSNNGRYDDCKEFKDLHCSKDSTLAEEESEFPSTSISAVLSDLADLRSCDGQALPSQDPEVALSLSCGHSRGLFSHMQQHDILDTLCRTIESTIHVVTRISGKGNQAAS

O=C(CCl)NC1(c2ccc3c(c2)OCCO3)CCCC1
inactive: [1] -0.146 | [2] -0.197 | [3] -0.013 | [4] 0.277 | [5] -0.0625
